# Measurements published in the supplement of paper PMC8728848.
# Many of the other results were omitted from the sample, so the strongest signals are more common in it than they were.
# Legend:
# Assay in all cases: glycan array binding signal (z-score within array); higher = stronger binding
# Details in all cases: glycan notation: IUPAC condensed, linker removed
# [1] = target: Fuc(a1-2)Gal(b1-4)GlcNAc
# Outline: (§1)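 Glycan array data were curated from 3228 arrays in the Consortium for Functional Glycomics database and kept only where the protein sequence was available. Glycan names were converted to IUPAC-condensed notation, and columns mapping to the same glycan were averaged. The binding signal is a within-array Z-score, averaged across arrays of the same protein sequence at different concentrations or buffers and across linkers. Negative Z-scores can be read as non-binding.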
# [2] = target: Fuc(a1-2)Gal6S(b1-4)Glc6S
# Outline: as §1
# [3] = target: Fuc(a1-2)Gal6S(b1-4)GlcNAc
# Outline: as §1
# [4] = target: Fuc(a1-2)[Gal(a1-3)]Gal(b1-4)GlcNAc
# Outline: as §1
# [5] = target: Fuc(a1-2)[Gal(a1-4)]Gal(b1-4)GalNAc
# Outline: as §1
# [6] = target: Fuc(a1-2)[GalNAc(a1-3)]Gal(b1-3)GlcNAc
# Outline: as §1
# [7] = target: Fuc(a1-2)[GalNAc(a1-3)]Gal(b1-4)GlcNAc
# Outline: as §1
# [8] = target: Fuc(a1-2)[GalNAc(a1-4)]Gal(b1-4)GlcNAc
# Outline: as §1
# [9] = target: Fuc(a1-3)[Gal(b1-4)]GlcNAc(b1-4)Gal(b1-4)[Fuc(a1-3)]GlcNAc(b1-4)Gal(b1-4)[Fuc(a1-3)]GlcNAc
# Outline: as §1
# [10] = target: Fuc(a1-3)[Gal3S(b1-4)]GlcNAc6S
# Outline: as §1
# [11] = target: Gal(a1-4)GlcNAc
# Outline: as §1
# [12] = target: Gal(b1-3)GalNAc(b1-3)Gal(a1-4)Gal(b1-4)Glc
# Outline: as §1
# [13] = target: Gal(b1-3)[Neu5Ac(a2-6)]GlcNAc(a1-4)Gal(b1-4)Glc
# Outline: as §1
# [14] = target: Gal(b1-4)GalNAc(b1-3)[Fuc(a1-2)]Gal(b1-4)GlcNAc
# Outline: as §1
# [15] = target: Gal(b1-4)GlcNAc(b1-6)GalNAc
# Outline: as §1
# [16] = target: Gal3S(b1-3)[Fuc(a1-4)]GlcNAc
# Outline: as §1
# [17] = target: Gal6S(b1-4)Glc
# Outline: as §1
# [18] = target: GalNAc(a1-3)GalNAc
# Outline: as §1
# [19] = target: GalNAc(b1-3)Gal(a1-4)Gal(b1-4)GlcNAc
# Outline: as §1
# [20] = target: GlcNAc(b1-3)Gal
# Outline: as §1
# [21] = target: GlcNAc(b1-3)Gal(b1-3)GalNAc
# Outline: as §1
# [22] = target: GlcNAc(b1-4)Gal(b1-4)GlcNAc
# Outline: as §1
# [23] = target: GlcNAc(b1-4)GlcNAc(b1-4)GlcNAc(b1-4)GlcNAc(b1-4)GlcNAc(b1-4)GlcNAc
# Outline: as §1
# [24] = target: GlcNAc(b1-6)GalNAc
# Outline: as §1
# [25] = target: Kdn(a2-3)Gal(b1-3)GlcNAc
# Outline: as §1
# [26] = target: Man(a1-2)Man(a1-2)Man(a1-6)[Man(a1-3)]Man
# Outline: as §1
# [27] = target: Neu5Ac(a2-3)Gal(b1-3)GalNAc
# Outline: as §1
# [28] = target: Neu5Ac(a2-3)Gal(b1-3)GalNAc6S
# Outline: as §1
# [29] = target: Neu5Ac(a2-3)Gal(b1-4)GlcNAc(b1-3)Gal(b1-3)GlcNAc
# Outline: as §1
# [30] = target: Neu5Ac(a2-3)Gal(b1-4)GlcNAc(b1-3)Gal(b1-4)[Fuc(a1-3)]GlcNAc
# Outline: as §1
binder,measurement,setting,value
LEA (Lycopersicon esculentum) (protein) NEVFDVPMNETIGVESINASVGGYPRCGAQGDGGNCPSGMCCSVWGWCGKTYGYCAPQNCQKQCPAPYPEGRCGWQADGKSCPNGKCCSYGGWCGTTSDYCARQNCQKQCILPSPPPPPPPPPGFPRPECGLQKNGERCTKPGECCSIWGLCGATYKYCDPQHCQKQCSAPFPPGRCGWQADGRPCPTGQCCSFSGWCGTTSAHCTYPQCVSQCNDPRFPSSLNNRIQSFML,glycan array binding signal (z-score),[1],1.11
same,glycan array binding signal (z-score),[2],-0.512
same,glycan array binding signal (z-score),[3],-0.55
same,glycan array binding signal (z-score),[4],2.51
same,glycan array binding signal (z-score),[5],2.53
same,glycan array binding signal (z-score),[6],-0.547
same,glycan array binding signal (z-score),[7],2.5
same,glycan array binding signal (z-score),[8],2.62
same,glycan array binding signal (z-score),[9],-0.541
same,glycan array binding signal (z-score),[10],0.546
same,glycan array binding signal (z-score),[11],-0.545
same,glycan array binding signal (z-score),[12],-0.547
same,glycan array binding signal (z-score),[13],-0.546
same,glycan array binding signal (z-score),[14],2.17
same,glycan array binding signal (z-score),[15],0.621
same,glycan array binding signal (z-score),[16],-0.518
same,glycan array binding signal (z-score),[17],-0.518
same,glycan array binding signal (z-score),[18],-0.553
same,glycan array binding signal (z-score),[19],2.55
same,glycan array binding signal (z-score),[20],-0.567
same,glycan array binding signal (z-score),[21],-0.526
same,glycan array binding signal (z-score),[22],1.96
same,glycan array binding signal (z-score),[23],2.26
same,glycan array binding signal (z-score),[24],-0.545
same,glycan array binding signal (z-score),[25],-0.443
same,glycan array binding signal (z-score),[26],-0.296
same,glycan array binding signal (z-score),[27],-0.56
same,glycan array binding signal (z-score),[28],-0.466
same,glycan array binding signal (z-score),[29],-0.129
same,glycan array binding signal (z-score),[30],-0.542
